Assay outcomes: PubChem BioAssay, National Center for Advancing Translational Sciences (NCATS)
Compounds with a hit are over-represented: about 2.6% of the library has one in this group of screens.
Cruzain Triton – blocks cruzain activity in presence of Triton detergent | purified cruzain, Z-FR-AMC fluorescence, 0.01% Triton | Potency, µM, hits mostly inhibitors | hit rate 0.43% among 200,000 | AID 1478; further: nearly all actives have a fitted effect of over 40% in size
Target sequence (P25779 123-467 limits assumed): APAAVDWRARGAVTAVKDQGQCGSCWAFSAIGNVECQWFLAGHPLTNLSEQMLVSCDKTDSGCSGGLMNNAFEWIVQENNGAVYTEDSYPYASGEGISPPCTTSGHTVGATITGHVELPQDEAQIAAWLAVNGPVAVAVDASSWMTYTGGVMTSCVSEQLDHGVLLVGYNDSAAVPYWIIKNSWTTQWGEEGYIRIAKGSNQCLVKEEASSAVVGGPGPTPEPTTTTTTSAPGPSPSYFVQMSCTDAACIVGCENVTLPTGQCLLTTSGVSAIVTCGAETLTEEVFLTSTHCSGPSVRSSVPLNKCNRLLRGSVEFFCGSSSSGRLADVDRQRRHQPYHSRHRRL
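Detergent-containing run (0.01% Triton X-100) in acetate buffer pH 5.5 with 5 mM DTT: enzyme at 1.5 nM final, 15 min compound preincubation at room temperature, then 2 uM Z-FR-AMC substrate. Activity taken as 60 s fluorescence increase at 360/450 nm.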
Cruzain noTriton – inhibitors of Trypanosoma cruzi cruzain without detergent; P25779; purified cruzain, Z-FR-AMC fluorescence, no detergent; Potency, µM, actives largely listed as inhibitors; hit rate 2.3% among 200,000; further: nearly all actives have a fitted effect of over 40% in size
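Detergent-free condition (0.00005% Triton X-100) in acetate buffer pH 5.5 with DTT. 1.5 nM enzyme and compound were pre-mixed 15 min, then 2 uM Z-FR-AMC substrate added; reaction progress from fluorescence change between first and third reads (60 s).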
Numbers stand for hits; ! = a repeat was not active. The call rests on the fitted dose curve; in most records, active means well fitted curve in the direction sought with a large enough effect; inconclusive means small, poorly fitted or top-dose-only effect, or another doubt; inactive means no such curve, though single readings can be large; an effect the other way counts as inactive or inconclusive.

What do the screens show for `CCCc1ccc(OCC(=O)Nc2sc3c(c2C(=O)OCC)CCC(C(C)(C)C)C3)cc1` (stereo not drawn)?
Cruzain Triton: inactive; Cruzain noTriton: inactive

Results for COc1ccccc1NC(=O)Cn1nnc(C(=O)NCc2cccs2)c1N ?
Cruzain Triton: inactive; Cruzain noTriton: inactive

What do the screens show for `NC(=S)N=Nc1c(O)n(Cc2ccc(F)cc2)c2ccccc12`?
Cruzain Triton: 12.6µM; Cruzain noTriton: inconclusive

What do the screens show for `CCc1cccc(-n2c(=O)c3cccnc3n2CC(=O)Nc2ccc(OC)c(Cl)c2)c1`?
Cruzain Triton: inactive; Cruzain noTriton: 25µM

How did CCC(=O)Nc1ccc(CC)cc1-c1nc2ccccc2n(CC(=O)Nc2ccccc2C)c1=O do in these assays?
Cruzain Triton: inactive; Cruzain noTriton: inactive

How did Cn1c(C(=O)NCCCN2CCOCC2)cc2c(=O)n(C)c3ccccc3c21 do in these assays?
Cruzain Triton: inactive; Cruzain noTriton: inactive

How did O=[N+]([O-])c1cc(-c2cnc3ccccc3n2)ccc1Oc1ccc(Br)cc1 do in these assays?
Cruzain Triton: inactive; Cruzain noTriton: 25µM

Results for CCC(C(=O)Nc1ccc(C)c(Cl)c1)n1c(=O)c(-c2ccccc2NC(C)=O)nc2ccccc21 (stereo not drawn) ?
Cruzain Triton: inactive; Cruzain noTriton: inactive

What do the screens show for `O=C(/C=C/c1ccco1)NC(=S)Nc1ccccn1`?
Cruzain Triton: inactive; Cruzain noTriton: inactive

Results for CCC1CCc2nc3sc(C(=O)Nc4cccc(C(F)(F)F)c4)c(N)c3cc2C1 (stereo not drawn) ?
Cruzain Triton: inactive; Cruzain noTriton: inactive

How did O=C(Cc1csc(Nc2nc(=S)[nH]c3ccccc23)n1)NCc1ccccc1Cl do in these assays?
Cruzain Triton: inactive; Cruzain noTriton: inconclusive

What do the screens show for `CCCOc1ccc(/C=N/NC(=S)Nc2ccccc2[N+](=O)[O-])c(O)c1`?
Cruzain Triton: inactive; Cruzain noTriton: 4µM

What do the screens show for `O=C(CCS(=O)(=O)c1cccs1)Nc1ccc(C(=O)Nc2cccc(Cl)c2)cc1`?
Cruzain Triton: inactive; Cruzain noTriton: inactive

Results for COc1nc(Nc2ccc([N+](=O)[O-])cc2)nc(NC(C)C)n1 ?
Cruzain Triton: inactive; Cruzain noTriton: inactive

How did CCOC(=O)n1c(=O)oc2ccccc21 do in these assays?
Cruzain Triton: inactive; Cruzain noTriton: inactive

What do the screens show for `Cc1cc(OCc2ccc([N+](=O)[O-])cc2)c2c3c(c(=O)oc2c1)CCCC3`?
Cruzain Triton: inactive; Cruzain noTriton: 12.6µM

Results for COc1ccc(C2C(C#N)=C(N)Oc3c2c(=O)oc2ccccc32)cc1Cn1cc([N+](=O)[O-])cn1 (stereo not drawn) ?
Cruzain Triton: inactive; Cruzain noTriton: 25.1µM

How did Cc1ccc(CNC(=O)c2nnn(CC(=O)Nc3cc(C)ccc3C)c2N)cc1 do in these assays?
Cruzain Triton: inactive; Cruzain noTriton: inactive

What do the screens show for `Cc1sc2cc3c(c(C(=O)c4ccccc4)[n+]2c1C)-c1cccc2cccc-3c12`?
Cruzain Triton: inactive; Cruzain noTriton: inactive

How did O=C(Nc1ccc(C(=O)OCc2cc(=O)n3c4c(sc3n2)CCCC4)cc1)c1ccccc1 do in these assays?
Cruzain Triton: inactive; Cruzain noTriton: inactive

How did Cc1ccc(-c2nc3ccccc3[nH]2)cc1NC(=O)c1ccc2c(c1)OCO2 do in these assays?
Cruzain Triton: inactive; Cruzain noTriton: inconclusive

How did Cc1cccc(Nc2nc3c(S(=O)(=O)c4ccc(Br)cc4)nnn3c3ccsc23)c1C do in these assays?
Cruzain Triton: inactive; Cruzain noTriton: inactive

How did COc1ccc(C2C(C#N)=C(N)N(c3ccccc3)C3=C2C(=O)CCC3)cc1Cn1cc([N+](=O)[O-])cn1 (stereo not drawn) do in these assays?
Cruzain Triton: inactive; Cruzain noTriton: 20µM

Results for O=C(COC(=O)c1cc([N+](=O)[O-])ccc1NCc1ccccc1)NCc1ccccc1Cl ?
Cruzain Triton: inactive; Cruzain noTriton: inactive

Results for COc1ccccc1-c1cc(C(=O)Nc2sc3c(c2C#N)CCC(C)C3)c2ccccc2n1 (stereo not drawn) ?
Cruzain Triton: inactive; Cruzain noTriton: 3.16µM

What do the screens show for `Cc1ccc(-c2nnn(CC(=O)NCCC3=CCCCC3)n2)cc1`?
Cruzain Triton: inactive; Cruzain noTriton: inconclusive

What do the screens show for `CCOC(=O)CNC(=O)c1ccccc1`?
Cruzain Triton: inactive; Cruzain noTriton: inactive

Results for O=C(COC(=O)/C=C/c1ccccc1[N+](=O)[O-])Nc1ccc(OC(F)F)cc1 ?
Cruzain Triton: inactive; Cruzain noTriton: inactive

Results for CCC12CN3CC(C)(CN(C1)C3c1c[nH]c3ccccc13)C2=O (stereo not drawn) ?
Cruzain Triton: inactive; Cruzain noTriton: inactive

What do the screens show for `Cc1ccc(NC(=O)Cn2nnc(C(=O)NCCc3ccccc3)c2N)cc1`?
Cruzain Triton: inactive; Cruzain noTriton: inconclusive

What do the screens show for `Cc1ccc(NC(=O)CN2CCCN(Cc3ccccc3Cl)S2(=O)=O)c(C)c1`?
Cruzain Triton: inactive; Cruzain noTriton: inactive

What do the screens show for `COc1cccc(Cn2c(=O)c(-c3cccs3)nc3cnc(N4CCNCC4)nc32)c1`?
Cruzain Triton: inactive; Cruzain noTriton: inconclusive

Results for Cc1cccc(C)c1NC(=O)C(NS(=O)(=O)c1ccc2c(c1)CCC(=O)N2)c1ccccc1 (stereo not drawn) ?
Cruzain Triton: inactive; Cruzain noTriton: inactive

Results for CCCC(C(=O)NCc1ccccc1)N(C(=O)Cn1nnc(-c2cccs2)n1)c1ccc2c(c1)OCCO2 (stereo not drawn) ?
Cruzain Triton: inactive; Cruzain noTriton: 20µM

How did CC1CCN(C(c2ccccc2)c2sc3nc(-c4ccco4)nn3c2O)CC1 (stereo not drawn) do in these assays?
Cruzain Triton: inactive; Cruzain noTriton: inactive

What do the screens show for `Cc1cc(C)c(NC(=O)COc2ccccc2C(=O)Nc2ccc3c(c2)oc2ccccc23)c(C)c1`?
Cruzain Triton: inactive; Cruzain noTriton: 5.01µM

What do the screens show for `N#Cc1c(NC(=O)CSc2nnc(-c3ccccc3O)n2-c2ccccc2)sc2c1CCCC2`?
Cruzain Triton: inactive; Cruzain noTriton: 4µM

What do the screens show for `CCc1ccc2[nH]c3nc(SCC(=O)NNC(=O)c4ccc(C(C)(C)C)cc4)nnc3c2c1`?
Cruzain Triton: inactive; Cruzain noTriton: 4µM

Results for COc1ccc(Cl)cc1NC(=O)c1cc(S(=O)(=O)NC2CCCCCC2)ccc1F ?
Cruzain Triton: inactive; Cruzain noTriton: inactive

How did Nc1cc(C(=O)O)ccc1Nc1ccccc1 do in these assays?
Cruzain Triton: inactive; Cruzain noTriton: inactive

How did CC1CCc2c(C(=O)OCC(=O)Nc3cccc(S(=O)(=O)N4CCCCCC4)c3)csc2C1 (stereo not drawn) do in these assays?
Cruzain Triton: inactive; Cruzain noTriton: inconclusive

Results for O=C1OC(c2ccc3c(c2)OCO3)N(C(=O)c2ccc(Cl)c(Cl)c2)c2ccccc21 (stereo not drawn) ?
Cruzain Triton: inactive; Cruzain noTriton: 32µM

How did CCCCNc1cc(C)nc(NCc2ccccc2)n1 do in these assays?
Cruzain Triton: inactive; Cruzain noTriton: inactive

What do the screens show for `O=S(=O)(Nc1nc2ccccc2nc1NCc1ccco1)c1ccc(Cl)cc1`?
Cruzain Triton: inactive; Cruzain noTriton: 20µM

Results for O=C(COC(=O)/C=C/c1ccccc1[N+](=O)[O-])Nc1ccc(OCc2ccccc2)cc1 ?
Cruzain Triton: inactive; Cruzain noTriton: 25.1µM

What do the screens show for `Cc1cc(C)c2oc(-c3ccc(C)c(NC(=S)NC(=O)c4cccs4)c3)nc2c1`?
Cruzain Triton: inactive; Cruzain noTriton: 7.9µM

How did O=C(CCC1N=C2c3ccccc3N=C(SCc3cccc(Cl)c3)N2C1=O)NCc1cccs1 (stereo not drawn) do in these assays?
Cruzain Triton: inactive; Cruzain noTriton: inactive

Results for c1ccc(-c2nc(NCC3CCCO3)c3ccccc3n2)nc1 (stereo not drawn) ?
Cruzain Triton: inactive; Cruzain noTriton: inactive
